From PubChem
IMPase inh – cell-permeable inhibitors of inositol monophosphatase (IMPase); P97697; CHO-M1 cells, IP1 accumulation, HTRF TR-FRET ratio; inhibition (IP1 accumulation), % at 46.1 µM; 120,000 tested, under 10 active; AID 901; active = well fitted curve in the direction sought with a large enough effect in the signal ratio, not every such curve was filed as active; inconclusive = small, poorly fitted or top-dose-only effect, or a change in a side signal; inactive = no such curve, though single readings can be large or run the other way; the % refers to the signal ratio;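 note: cells stimulated with carbachol in lithium chloride buffer; plate controls were DMSO basal wells for no effect and reference inhibitor wells for full effect; higher means more IMPase inhibition seen as more IP1 and lower FRET ratio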
Target sequence (P97697 whole entry, looked up): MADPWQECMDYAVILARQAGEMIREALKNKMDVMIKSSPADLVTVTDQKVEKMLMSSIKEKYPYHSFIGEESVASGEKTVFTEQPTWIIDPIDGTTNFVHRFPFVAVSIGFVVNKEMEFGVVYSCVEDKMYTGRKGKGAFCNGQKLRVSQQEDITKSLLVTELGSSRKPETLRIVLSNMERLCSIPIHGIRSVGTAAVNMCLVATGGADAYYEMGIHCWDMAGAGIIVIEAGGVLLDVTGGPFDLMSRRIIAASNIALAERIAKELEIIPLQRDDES
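CHO-M1, 2000 cells/well, cultured 16–30 h; cpd up to 46 uM; carbachol (50 uM solution, stimulation buffer w/ 50 mM LiCl, pH 7.4), 30 min 37C; IP-One TR-FRET, 10 min RT; Ex 320/Em 665, 620; Hill-fit AC50.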
ALDH1A1 block – inhibitors of human aldehyde dehydrogenase 1A1; P00352; Purified ALDH1A1, NADH fluorescence, propionaldehyde substrate; Potency, µM (top dose mostly 75.3 µM), for inactives: at the highest dose activity, negative = inhibition, hits mostly inhibitors; 220,000 compounds, 7.3% hits;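 note: potency is the fitted concentration of half-maximal effect; plate controls were no enzyme wells and a reference inhibitor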
HPGD block – blocks human HPGD enzyme activity; purified HPGD, NADH fluorescence kinetic, PGE2 substrate; Potency, µM, for inactives: at the top dose activity change, negative = inhibition, usual class: inhibitors; 150,000 compounds, 4.3% hits; AID 894; note: potency is the fitted concentration of half-maximal effect
Target sequence (P15428 whole entry, looked up): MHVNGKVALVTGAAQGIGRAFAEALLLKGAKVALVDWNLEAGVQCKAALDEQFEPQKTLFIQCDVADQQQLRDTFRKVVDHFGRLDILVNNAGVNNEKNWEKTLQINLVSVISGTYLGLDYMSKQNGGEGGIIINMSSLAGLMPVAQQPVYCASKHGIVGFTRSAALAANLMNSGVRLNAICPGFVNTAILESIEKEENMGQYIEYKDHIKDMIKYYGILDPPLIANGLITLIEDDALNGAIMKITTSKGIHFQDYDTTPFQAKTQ
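NADH formation kinetics: reaction with 30 uM PGE2 and 1 mM NAD+ (final), 20 nM enzyme, Tris-HCl pH 8 with Tween 20, after 15 min compound preincubation at room temperature. Fluorescence change, last versus first of five reads.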
Lamin A splicing – LMNA splicing modulation. HeLa LMNA splicing GFP/RFP minigene ratio, 48 h. Potency, µM (doses to about 46.1 µM), inactives show top-dose ratio change, negative = inhibition, hits mostly inhibitors. 200,000 compounds, 0.01% hits. AID 1487; active = well fitted inhibition curve with a large enough effect in the signal ratio, with a control signal flat, not every such curve was filed as active; inconclusive = small, poorly fitted or top-dose-only effect, or effect the other way, or a change in a side signal; the % refers to the signal ratio; note: potency is the fitted concentration of half-maximal effect
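S3 HeLa cells stably expressing lamin A-EGFP splicing minigene plus DsRed2, 600 cells/well, 48 h compound exposure at 37C. Laser-scanning cytometry; analysed as GFP (500-530 nm)/RFP (575-640 nm) total intensity ratio; 0.5% DMSO vehicle.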
PNC assembly inh – blocks assembly of the perinucleolar compartment; PC3M PTB-GFP, PNC prevalence imaging, 16 h; hits give low values; 140,000 compounds, 3.1% hits; activity change (PNC), negative = inhibition, % at 10 µM;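 active = readout at or below -70, meaning at least 70% loss of cells showing the perinucleolar compartment, a nuclear body marking cancer cells; inconclusive = readout between -30 and a set limit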;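 note: plate controls were DMSO wells for no effect and camptothecin positive control wells for full effect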
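Compounds are pinned in duplicate onto adhered PC3M cells stably expressing GFP-tagged PTB and incubated 16 h at 37 C. Cells are then fixed, nuclei stained with Hoechst, and PNC-positive cells counted.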
Luc counter – Kinase-Glo luciferase inhibition (counter-screen); Q27757; Kinase-Glo luciferase, ATP luminescence, 8 min; Potency, µM (titrated, usually from 38.3 µM), inactives show at the highest dose activity change, negative = inhibition, hits mostly inhibitors; 200,000 compounds, 0.28% hits; AID 1379; active = well fitted inhibition curve with a large enough effect; inconclusive = small, poorly fitted or top-dose-only effect; note: potency is the fitted concentration of half-maximal effect; nearly all actives have a fitted effect of over 60% in size
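Inhibition of Kinase-Glo luciferase light generation was assessed at 10 uM ATP in pH 7.2 imidazole buffer, with luminescence measured after eight minutes at ambient temperature.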
Active calls of the source: *; u = inconclusive; x = not tested or not shown; [ ] = dose if it differs, or a comment. The list is not random: actives were taken first. Their share in the collection is about 10%. Unless noted, calls come from the whole dose curve; as a rule, active = well fitted inhibition curve with a large enough effect (not every such curve was filed as active); inconclusive = small, poorly fitted or top-dose-only effect, or another doubt; inactive = no such curve, though single readings can be large or run the other way. Unless noted, % is set by controls: 0 for no effect and ±100 for the full control effect.

SMILES	IMPase inh	ALDH1A1 block	HPGD block	Lamin A splicing	PNC assembly inh	Luc counter
O=C(CNS(=O)(=O)c1ccccc1)OCC(=O)c1ccc([N+](=O)[O-])cc1	x	1.1µM*	-4%	-12%	u	4%
Cc1cccc2cc(C3CC(c4ccco4)=NN3S(=O)(=O)c3ccccc3)c(Cl)nc12 (centres undefined)	x	-6%	-10%	11%	-91*	2%
COc1ccc2c(Cl)c(C(=O)N/N=C/c3ccc4c(c3)OCO4)sc2c1	1	u	u	26%	53	1%
O=C1c2ccccc2C(=O)N1CSc1nnc(Nc2ccccc2F)s1	u	7.1µM*	-19%	-11%	65	1%
Cc1cccc(C)c1NC(=S)NCCCN1CCCC1=O	x	u	1%	8%	u	-2%
O=C(CN1CCC(O)(c2ccc3c(c2)OCO3)CC1)OC1CCCCC1	-8	3%	6%	10%	-84*	-3%
N#Cc1cc(S(=O)(=O)c2ccccc2)c(N)[nH]c1=O	-14[1.84 µM]	u	u	u	-113*	8%
CS(=O)(=O)c1ccc(C(=O)NCC(c2ccco2)N2CCCCC2)cc1 (centres undefined)	x	-1%	x	-10%[46 µM]	x	0%
CCCCc1nc2c(c3c1CC(C)OC3)CN(CCC(C)C)CC2 (centres undefined)	x	-1%[13.5 µM]	x	x	x	x
O=C(CSc1ccc(F)cc1)N1CCC(c2nc3ccccc3s2)CC1	4	7.1µM*	-21%	12%	-17	5%
CCOC(=O)c1cc(-c2ccco2)nc2c1c(C)nn2-c1cccc(Cl)c1	4	u	u	-8%	-19	-1%
O=C(CC(SCCO)c1ccc(F)cc1)c1ccco1 (centres undefined)	7	28µM*	-27%	u	23	-20%
Cc1cccc(CSc2nnc3[nH]c(=O)cc(-c4ccccc4)n23)c1	x	x	x	-6%[46 µM]	x	x
Cn1cc(C=O)c2ccccc21	x	2.8µM*	x	x	x	-1%
N#Cc1cccc(-c2cncnc2NCc2cccs2)c1	x	-8%	x	11%	x	x
COc1ccc(CCC(=O)NC2=NCCS2)cc1OC	1	12%	-1%	-1%	-100*	9%
CN(C)C1CCN(C(=O)c2ccc(-n3c(=O)c(=O)[nH]c4ccccc43)cc2)C1 (centres undefined)	x	9%	-7%	x	x	-2%
CNc1ccc(/C=C2\COc3ccccc3C2=O)cc1[N+](=O)[O-]	-3	14%	1.6µM*	13%	11	-3%
Oc1ccc(/C=N/NC(=S)N/N=C/c2ccc(O)cc2)cc1	x	-9%	x	x	x	4.5µM*
C=CCNC(=O)c1ccc2nccnc2c1	1	-17%	16µM*	0%	u	2%
O=C(NCCCn1ccnc1)c1sc2cccc(F)c2c1Cl	3	28µM*	-19%	-9%	6	16%
COc1ccc(N2C(=O)CSC23C(=O)N(CC(=O)NCCc2ccccc2)c2ccccc23)cc1 (centres undefined)	x	x	x	17%[46 µM]	x	x
CCOc1ccc(Cn2c(CNS(=O)(=O)c3ccc(Cl)s3)nc3cccnc32)cc1	x	x	x	-12%[46 µM]	x	x
CC(=O)N(Cc1cc2ccc(C)c(C)c2n2nnnc12)C1CCCC1	1	u	-11%	u	27	-5%
O=C(CNCc1cccs1)Nc1ccc(N2CCCCCC2)cc1	x	22µM*	x	u	x	-2%
SMILES	IMPase inh	ALDH1A1 block	HPGD block	Lamin A splicing	PNC assembly inh	Luc counter
C=C1SC(=Nc2ccccc2Cl)N(C(=O)c2sc3ccccc3c2Cl)C1(C)C	x	24µM*	x	x	x	x
O=[N+]([O-])c1ccc(N(c2ccccc2)c2ccccc2)cc1	-5	u	-29%	21%	-6	-6%
CC(c1ccco1)N(C(=O)c1ccccc1NS(=O)(=O)c1cccc([N+](=O)[O-])c1)c1ccccn1 (centres undefined)	x	u	-1%	-15%	-102*	-2%
COc1ccc(-c2[nH]ncc2CN(C)CCc2c(C)n[nH]c2C)c(F)c1	x	10µM*	x	x	x	9%
S=c1[nH]nc(-c2ccccn2)n1/N=C/c1c(Cl)cccc1Cl	x	18µM*	x	x	x	x
CC1CN(C(=O)COC(=O)c2ccc(N)c([N+](=O)[O-])c2)CC(C)O1 (centres undefined)	9	u	28µM*	-4%	u	4%
COC(=O)c1ccc(CN2CCN(Cc3ccc(C(=O)OC)o3)CC2)o1	8	22µM*	-9%	13%	40	-2%
COc1ccc(Cc2nnc(SCC(=O)NCc3ccco3)o2)cc1	-9[1.84 µM]	u	20µM*	5%	u	2%
CC(=O)NC1C(O)C[C@@](O)(C(=O)O)OC1[C@@H](O)C(O)CO (some centres undefined)	x	5%	2%	4%	x	-4%
CCCNC(=O)c1ccc2c(c1)nc(C)n2-c1cccc(C)c1	x	x	x	-19%[46 µM]	x	x
CCOc1ccccc1NC(c1nnc(-c2ccccc2)o1)c1ccc(F)cc1Cl (centres undefined)	4	x	x	x	x	x
c1ccc2c(c1)C(=Nn1cnnc1)c1ccccc1-2	6	u	1%	-2%	6	1%
CCN(CCCNC(=O)CN1N=C(c2ccccc2)CCC1=O)c1ccccc1	x	x	x	-12%[46 µM]	x	x
C=CCOC(=O)C1=C(C)NC(SCC(=O)Nc2ccc(C)c(Cl)c2)=C(C#N)C1c1ccco1 (centres undefined)	0	u	u	-1%	26	-2%
CC(NC(=O)C(=O)NCC1CCCO1)c1ccccc1 (centres undefined)	x	6%	x	2%[46 µM]	x	3%
Cc1cc2c(nc1C)CCCN2C[C@H](C)O/N=C\[C@@H](C)[C@H](OCc1ccccc1)C(C)C	x	-14%[13.5 µM]	x	x	x	x
S=C(Nc1ccccc1)Nc1nccs1	3	u	-30%	u	x	-4%
Cc1c(Cl)c([N+](=O)[O-])nn1CCCC(=O)Nc1sc2c(c1C#N)CCC2	2	13µM*	u	-13%	u	1%
Cc1cccc(/C=C/C(=O)c2ccc(NC3=NCCCS3)cc2)c1	x	-12%	-22%	u	33	0%
COc1cccc2[nH]c3c(=O)n(CCN(C)C)cnc3c12	-21	u	u	0%	-87*	-3%
O=C(O)c1n[nH]c2c1CCCCC2	-7	4%	-3%	2%	-89*	-4%
O=C(OC1CCOC1=O)c1ccc(Cl)c(S(=O)(=O)N2CCCCC2)c1 (centres undefined)	x	-3%	x	12%[46 µM]	x	3%
Cc1ccn2c(C=O)c(-c3ccc(F)cc3)c(C=O)c2c1	x	13µM*	x	x	x	-2%
